Assay results reported in PubChem BioAssay AID1159580 (chemical genetic matrix, 2015).
Among all 5,500 compounds or so, about 2,000 (36%) were called active. About 18% were inconclusive and are not listed. Cut-off read from the data, not from the text of the source: active = normalized growth mostly below about 0.91 (no sharp cut-off); inconclusive = no clear call, values can overlap the other calls; inactive = mostly above about 0.92. This is one part of the list.

Experiment: chemical genetic growth profiling, strain panel (AID 1159580);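 note: tested at 20 µM; growth read once vehicle control cultures reached saturation at 30 °C; 1 = growth at the plate median or of vehicle wells; lower values mean less growth of the strain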
Conditions: growth OD

Measured: normalized growth

CCCCCCCCCCc1ccc(-c2ccccc2)cc1
inactive: S. cerevisiae deletion strains, locus YAL013W, strain DEP1, stronger effect = lower value 0.982 | S. cerevisiae deletion strains, locus YBR229C, strain ROT2, stronger effect = lower value 1.01 | S. cerevisiae deletion strains, locus YDL101C, strain DUN1, stronger effect = lower value 0.99 | S. cerevisiae deletion strains, locus YDR150W, strain NUM1, stronger effect = lower value 0.976 | S. cerevisiae deletion strains, locus YEL061C, strain CIN8, stronger effect = lower value 0.988 | S. cerevisiae deletion strains, locus YGR078C, strain PAC10, stronger effect = lower value 0.988 | S. cerevisiae deletion strains, locus YHR030C, strain SLT2, stronger effect = lower value 0.769 | S. cerevisiae deletion strains, locus YHR087W, strain rtc3, stronger effect = lower value 1.09 | S. cerevisiae deletion strains, locus YJL187C, strain SWE1, stronger effect = lower value 1.01 | S. cerevisiae deletion strains, locus YJR043C, strain POL32, stronger effect = lower value 0.992 | S. cerevisiae deletion strains, locus YJR075W, strain HOC1, stronger effect = lower value 0.989 | S. cerevisiae deletion strains, locus YLR039C, strain RIC1, stronger effect = lower value 0.992 | S. cerevisiae deletion strains, locus YLR058C, strain SHM2 (second series), stronger effect = lower value 1.01 | S. cerevisiae deletion strains, locus YLR085C, strain ARP6, stronger effect = lower value 0.845 | S. cerevisiae deletion strains, locus YLR262C, strain YPT6, stronger effect = lower value 0.941 | S. cerevisiae deletion strains, locus YML094W, strain GIM5, stronger effect = lower value 0.97 | S. cerevisiae deletion strains, locus YMR219W, strain ESC1, stronger effect = lower value 0.998 | S. cerevisiae deletion strains, locus YMR263W, strain SAP30, stronger effect = lower value 0.999 | S. cerevisiae deletion strains, locus YMR307W, strain GAS1, stronger effect = lower value 0.669 | S. cerevisiae deletion strains, locus YNL153C, strain GIM3, stronger effect = lower value 1 | S. cerevisiae deletion strains, locus YNL298W, strain CLA4 (second series), stronger effect = lower value 0.926 | S. cerevisiae deletion strains, locus YNL322C, strain KRE1, stronger effect = lower value 0.974 | S. cerevisiae deletion strains, locus YNR030W, strain Alg12, stronger effect = lower value 0.958 | S. cerevisiae deletion strains, locus YPL055C, strain LGE1, stronger effect = lower value 1.06 | S. cerevisiae deletion strains, locus YPL241C, strain CIN2, stronger effect = lower value 0.982 | S. cerevisiae deletion strains, locus YPR135W, strain CTF4, stronger effect = lower value 0.897
active: S. cerevisiae strains, strain wild type, stronger effect = lower value 0.902
